Screening results (PubChem BioAssay)
HT1080 IDH1KD tx: kills HT-1080 cells with IDH1 knockdown. Potency, µM (series often up to 46.1 µM), for the others: top-dose activity, negative = toxicity, actives largely listed as cytotoxic. HT-1080 IDH1 knockdown viability, ATP luminescence, 48 h. 360,000 tested, 2% active;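 note: potency is the fitted concentration of half-maximal effect; 0% = DMSO wells and -100% = cell-free medium wells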
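Using the IDH1-knockdown HT-1080 line run in the same batch and compound series as the NT line, viability after 48 h at 37 °C was determined by CellTiter-Glo luminescence and expressed as % activity.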
TDP1 cell noCPT: qHTS for Inhibitors of human tyrosyl-DNA phosphodiesterase 1 (TDP1): qHTS in cells in absence of CPT. DT40 Tdp1-/- hTDP1 cells, no CPT, ATP luminescence, 48 h. Potency, µM (highest dose often 46.2 µM), for inactives: top-dose activity change, negative = growth inhibition, usual class: inhibitors. 420,000 tested, 15% active. AID 686978, 2013; note: potency is the fitted concentration of half-maximal effect; nearly all actives have a fitted effect of over 55% in size
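Seeded 400 DT40-hTDP1 cells/well (vehicle DMSO, no 20 nM CPT); pinned compounds; ≥48 hr at 37 °C; CellTiter-Glo luminescence as viability measure.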
IL1B secr inh: inflammasome signaling inhibition, IL-1 beta readout. THP-1 LPS/ATP IL-1B secretion, AlphaLISA, 16 h; active compounds read low. 360,000 tested, 4.7% active. activity change, % at 57.5 µM; in the data active = activity change below about -50%; inconclusive = mostly about -30% to -49%
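THP-1 cells pretreated 1 hr with compounds (up to 57.5 uM final), then stimulated with LPS (250 ng/mL final) plus ATP (1.25 mM final); secreted IL-1B measured by AlphaLISA after 16 hr, decreased signal indicating inhibition.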
HT1080NT lethal: kills 2HG-producing HT-1080-NT fibrosarcoma cells. HT-1080-NT fibrosarcoma viability, CellTiter-Glo ATP luminescence, 48 h. 360,000 tested, 1.6% active. Potency, µM (top dose mostly 46.1 µM), for inactives: at the highest dose activity, negative = less viability, usual class: cytotoxic;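 note: NT is the 2HG producing partner of a matched IDH1 knockdown line; potency is the fitted concentration of half-maximal effect; 0% = DMSO-treated cells and -100% = media-only wells without cells; nearly all actives have a fitted effect of over 55% in size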
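750 cells/well, RPMI + 5% FBS; 2 h settle, compound pin-transfer, 48 h at 37 degrees C. CellTiter-Glo 10 min RT, luminescence. Normalized to DMSO and media-only wells.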
DT40 TDP1 CPT: DT40-hTDP1 cell growth loss with CPT | chicken DT40 Tdp1-/-;hTDP1 cells + 20 nM CPT, ATP luminescence, 48 h | Potency, µM (series often up to 46.2 µM), inactives show top-dose activity change, negative = growth inhibition, actives largely listed as inhibitors | 420,000 tested, 12% active | AID 686979; note: potency is the fitted concentration of half-maximal effect; nearly all actives have a fitted effect of over 55% in size
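Chicken DT40 Tdp1-/- cells complemented with human TDP1, 400 cells/well, exposed to compounds plus 20 nM camptothecin for at least 48 h at 37 C; viability read as ATP content by CellTiter-Glo luminescence.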
Numbers without * were called inactive; ? = inconclusive; nt = no result shown. An excerpt weighted towards active compounds, which were near 19% of everything screened. Unless noted, calls come from the whole dose curve; as a rule, active = well fitted curve in the direction sought with a large enough effect; inconclusive = small, poorly fitted or top-dose-only effect, or another doubt; inactive = no such curve, though single readings can be large; an effect the other way counts as inactive or inconclusive. Unless noted, % is set by controls: 0 for no effect and ±100 for the full control effect.

SMILES	HT1080 IDH1KD tx	TDP1 cell noCPT	IL1B secr inh	HT1080NT lethal	DT40 TDP1 CPT
OC(CNC1CCCCCC1)COc1cccc2ccccc12 (configuration not stated)	?	13µM*	-105.3*	20.6µM*	16.4µM*
COc1ccc2c(CN3CCN(c4ccccc4OC)CC3)cc(=O)oc2c1	-4.6%	14.6µM*	-7.8	1.1%	?
CCCC[C@@H]1CNC(=O)C(=O)N1CCCC	8.7%	-21.9%	19.4	17.8%	1.3%
S=c1[nH]nc(C23CC4CC(CC(C4)C2)C3)n1Cc1ccco1	-22.7%	?	3.9	-8.7%	?
COc1ccc2[nH]c3c(N4CCN(Cc5ccc6c(c5)OCO6)CC4)ncnc3c2c1	?	23.1µM*	?	20.6µM*	14.6µM*
COC(=O)[C@@]1(Cc2ccc(F)cc2)[C@H]2c3cc(C(=O)N4CCCC4)n(Cc4ccc(C(F)(F)F)nc4)c3C[C@H]2CN1C(=O)c1ccccc1	-10.2%	?	?	-12.4%	?
CSCCC(NC=O)C(=O)NC(CC(C)C)C(=O)NC(Cc1ccccc1)C(=O)O (configuration not stated)	nt	-3.4%	nt	nt	-3.9%
C=CCNC(=O)c1c[nH]c2ccc(S(=O)(=O)N(C)c3ccc(OCC)cc3)cc2c1=O	0.0%	20.6µM*	34.4	0.3%	20.6µM*
CCCc1nnc(NC(=O)CCS(=O)(=O)c2ccccc2)s1	-4.3%	5.17µM*	-58.3*	-27.1%	2.31µM*
COC(=O)[C@@]1(Cc2ccc(F)cc2)[C@H]2c3cc(C(=O)N(C)C)n(Cc4ccc(S(C)(=O)=O)cc4)c3C[C@H]2CN1C(=O)c1ccccc1	-16.2%	?	0.0	-12.0%	20.6µM*
CN(CCCC1CCCC1)C(=O)c1cc(COc2ccc(F)cc2F)on1	2.4%	?	-51.3*	5.9%	?
O=[N+]([O-])c1ccc(Cl)c(/C=N/N2CCN(Cc3ccccc3Cl)CC2)c1	-0.2%	20.6µM*	-7.1	1.1%	?
COc1ccc2oc(=O)cc(CN3CCN(c4ccc(F)cc4)CC3)c2c1	nt	23.1µM*	nt	nt	?
CC1=C(C(=O)N2CCOCC2)CC(CC(=O)NCCN2CCOCC2)C(=O)N1Cc1ccccc1 (configuration not stated)	4.5%	2.6%	13.4	-8.4%	5.1%
CN(C)CCCN1c2ccc(O)cc2Sc2ccc(Cl)cc21	?	?	-30.0	?	?
CCNC(=O)c1ccc2nc(CCc3ccccc3)oc2c1	nt	-18.6%	nt	nt	-22.9%
Cc1c(C(=O)N2CCC(C)CC2)c(S(=O)(=O)NCc2ccc(Br)cc2)c(C)n1C	nt	?	nt	nt	-33.7%
COc1cccc(CCn2c(N)cc(=O)[nH]c2=S)c1OC	27.7%	?	nt	6.0%	?
COc1ccccc1C(=O)N/C(=C\c1cn(S(=O)(=O)N(C)C)c2ccccc12)C(=O)NCCN1CCOCC1	-3.3%	?	26.7	0.5%	-17.2%
O=C(CCl)c1ccc2[nH]c(=O)oc2c1	-1.6%	3.26µM*	?	0.8%	2.59µM*
Cc1ccc(CNC(=O)c2ccc(CS(=O)(=O)Cc3ccc(F)cc3)o2)cc1	nt	?	nt	nt	-9.3%
Cc1nc(SCC(=O)N(CC(C)C)C2CCS(=O)(=O)C2)c2c(C)c(C)sc2n1 (configuration not stated)	-11.0%	-9.3%	4.1	-6.4%	-9.6%
O=C(NCCc1csc(-c2cccnc2)n1)c1ccccc1	13.8%	-27.8%	-1.4	-0.1%	-18.1%
CC1(Cc2ccc3c(c2)OCO3)C(=O)Nc2ccc(-c3cccc(C(F)(F)F)c3)cc21 (configuration not stated)	?	20.6µM*	?	?	23.1µM*
CN(C)S(=O)(=O)c1ccc2c(c1)nnn2CCNC(=O)Nc1ccc(Cl)cc1	nt	-12.5%	nt	nt	-23.2%
SMILES	HT1080 IDH1KD tx	TDP1 cell noCPT	IL1B secr inh	HT1080NT lethal	DT40 TDP1 CPT
COc1ccc(/C=C/C(=O)c2ccc([N+](=O)[O-])o2)cc1	18.4µM*	2.59µM*	-13.5	?	2.31µM*
Cc1c(Cc2ccccc2)c(=O)oc2c(CN(C)C)c(O)c(Cl)cc12	-25.9%	16.4µM*	18.1	-2.2%	?
O=C(C[n+]1cc(-c2ccccc2)n2c1CCC2)c1cccs1	-17.5%	3.8%	18.4	-1.3%	1.7%
O=C(O)CCCCCCCCc1cn(CCc2c[nH]c3ccccc23)nn1	-0.6%	-9.1%	25.0	-6.6%	-1.3%
CC(=O)Nc1cccc(-c2ccnc3c2CC(C)(C(=O)Nc2ccc(C(C)C)cc2)O3)c1 (configuration not stated)	?	?	-60.3*	?	?
CCOc1ccccc1NC(=S)NC(=O)CCCOc1ccc(Cl)cc1Cl	?	?	-1.2	11.2µM*	-21.1%
CN(C(=O)CSc1nc(-c2ccc(C(C)(C)C)cc2)c(C#N)c(=O)[nH]1)C1CCCCC1	-18.3%	10.8%	0.0	-16.1%	-5.6%
CC(=O)c1cccc(NC(=O)C2Cc3c(-c4ccc(Cl)cc4)ccnc3O2)c1 (configuration not stated)	?	10.3µM*	-8.2	?	?
Cc1cc(C)cc(Cn2ncc(Cl)c(Cl)c2=O)c1	16.4µM*	11.6µM*	-119.7*	-26.7%	8.2µM*
Cc1ccccc1NC(=O)c1ccccc1-c1ccccc1	-0.3%	?	2.4	-0.6%	-9.4%
CCS(=O)(=O)N1CC(=O)N(c2cc(Cl)ccc2C)C(C)(C(=O)NC2CCCCCC2)C1 (configuration not stated)	nt	-26.7%	nt	nt	?
COc1cccc(C2CC(c3ccc(Br)cc3)=NN2C(=O)c2ccncc2)c1OC (configuration not stated)	18.4µM*	?	-50.3*	18.4µM*	?
C=CCNc1n[nH]c(=S)s1	7.3%	2.59µM*	-13.0	9.8%	5.17µM*
CC1(C)CC(=O)C2=C(C1)N1C(=C(C#N)C2c2ccc(Cl)cc2)N=C(N)c2ccccc21 (configuration not stated)	?	20.6µM*	?	?	?
O=C(N/N=C/c1c(O)n(-c2ccccc2Cl)c(=O)c2ccccc12)C1COc2ccccc2O1 (configuration not stated)	?	?	50.9	?	?
COc1ccc(CCNc2oc(/C=C/c3cc(OC)c(OC)c(OC)c3)nc2C#N)cc1OC	nt	11.6µM*	nt	nt	13µM*
C=CCNCCCCOc1cccc(Br)c1	-5.4%	-21.9%	-64.7*	-6.9%	-6.2%
CC(=O)c1ccccc1-c1ccc2c(c1)CC(CNC(=O)c1ccnc(Cl)c1)O2 (configuration not stated)	nt	20.6µM*	nt	nt	23.1µM*
O=C(/C=C/c1cccc([N+](=O)[O-])c1)c1ccco1	0.2%	3.66µM*	-7.2	-19.4%	4.61µM*
